FLuc modulator: inhibits or activates purified firefly luciferase, miR-21 counter-screen | P08659 | actives 6.9% (n = 360,000) | AID 588342 | Potency, µM (highest dose often 57.5 µM), for the others: top-dose activity change, negative = inhibition, usual class: inhibitors | purified FLuc, Km substrates, luminescence inhibition;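 further: plate controls were vehicle for no effect and reference inhibitor for full effect; nearly all actives have a fitted effect of over 55% in size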
Target sequence (P08659 whole entry, looked up): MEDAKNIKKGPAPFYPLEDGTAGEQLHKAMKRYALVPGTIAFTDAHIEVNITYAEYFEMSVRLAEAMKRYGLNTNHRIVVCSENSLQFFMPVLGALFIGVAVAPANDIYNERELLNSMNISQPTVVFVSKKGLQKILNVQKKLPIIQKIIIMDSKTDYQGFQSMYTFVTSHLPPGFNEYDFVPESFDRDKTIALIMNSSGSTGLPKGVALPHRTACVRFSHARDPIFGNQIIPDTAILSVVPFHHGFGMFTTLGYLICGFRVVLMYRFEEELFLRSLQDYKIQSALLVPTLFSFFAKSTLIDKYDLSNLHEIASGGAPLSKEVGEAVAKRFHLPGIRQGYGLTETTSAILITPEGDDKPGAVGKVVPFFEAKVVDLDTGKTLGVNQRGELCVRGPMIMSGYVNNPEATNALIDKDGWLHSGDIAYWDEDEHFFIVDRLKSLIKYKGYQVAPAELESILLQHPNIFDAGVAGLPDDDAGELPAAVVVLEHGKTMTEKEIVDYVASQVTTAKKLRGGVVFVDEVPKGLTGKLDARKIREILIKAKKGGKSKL
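Purified P. pyralis luciferase (10nM final) with 10uM D-luciferin and 10uM ATP (Km levels) in 50mM Tris acetate pH 7.5, 10mM Mg acetate, 0.01% Tween-20, 0.05% BSA; qHTS 6-point titration, ~60 µM downward; luminescence read.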
ELG1 genotoxic: induces genotoxicity in HEK293T cells with luciferase-tagged ELG1; HEK293T ELG1-luciferase reporter, luminescence, 16 h; Potency, µM (highest dose often 46 µM), for inactives: top-dose activity change, positive = activation, hits mostly activators; actives 1.3% (n = 330,000); AID 504466; further: % of control where 0% means no effect; nearly all actives have a fitted effect of over 60% in size
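After overnight (16 hr) compound treatment at 37 °C, ELG1-luciferase HEK293T cells were lysed with ONE-Glo; luminescence quantified 30 min later at room temperature.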
NPC1 promoter act: activates the NPC1 promoter | Huh7 NPC1 promoter luciferase reporter, 24 h | Potency, µM (top dose mostly 9.22 µM), for inactives: at the top dose activation, most hits filed as activators | actives 2.4% (n = 320,000); further: % of control where 0% means no effect; nearly all actives have a fitted effect of over 60% in size
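Compounds in DMSO were transferred onto Huh7 NPC1-luciferase reporter cells pre-incubated 2 h; after 24 h at 37 °C, Amplite reagent was dispensed and luminescence recorded 10 min later.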
Rab9 prom act: activates the Rab9 promoter | Huh7 Rab9 promoter-luciferase reporter, luminescence, 24 h | Potency, µM (top dose mostly 9.22 µM), for the others: top-dose activation, negative = inhibition, usual class: activators | actives 2.8% (n = 320,000) | AID 485297; further: % of control where 0% means no effect; nearly all actives have a fitted effect of over 60% in size
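Cells were plated at 1500 per well in reduced-serum medium with 10% FBS and left 2 h. Compound in DMSO was then added for 24 h at 37 °C. Reporter signal was read by luminescence after 10 min with luciferase detection reagent.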
SMN2 splice up: increases expression of the SMN2 splice variant. HEK293 SMN2-luciferase splicing reporter, luminescence, 30-36 h. Potency, µM (highest dose often 46.1 µM), inactives show at the highest dose activity change, positive = activation, actives largely listed as activators. actives 2.8% (n = 210,000). AID 1458; further: % of control where 0% means no effect; nearly all actives have a fitted effect of over 55% in size
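HEK293 cells carry an SMN2 minigene-luciferase reporter in which exon 7 inclusion puts luciferase in frame. Cells were seeded at 2000 cells/well, attached for 10-12 hours, then exposed to compounds for 30-36 hours at 37C before ONE-Glo luminescence.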
Numbers without * were called inactive; ? = inconclusive; . = no result shown; [ ] = remark or other dose. A selection: hits, their analogues and other compounds. The true share with any hit is near 7.4%. The call rests on the fitted dose curve; in most records, active means well fitted curve in the direction sought with a large enough effect; inconclusive means small, poorly fitted or top-dose-only effect, or another doubt; inactive means no such curve, though single readings can be large; an effect the other way counts as inactive or inconclusive. Potency means the concentration at half of the fitted maximal effect.

SMILES	FLuc modulator	ELG1 genotoxic	NPC1 promoter act	Rab9 prom act	SMN2 splice up
O=C(NCCc1ccc2c(c1)OCCO2)c1ccccc1F	?	15.9%	?	29.2%	-9.1%
CC/C(C)=N/Nc1nc(-c2cc3cccc(OC)c3oc2=O)cs1	8.49µM*	?	2.24µM*	1.78µM*	.
CCCCNC(=O)/C(C#N)=C/c1ccc2c(c1)OCCO2	9.53µM*	?	-1.3%	0.8%	14.3%
CC(=O)c1ccc(-c2csc(N3CCC(C(N)=O)CC3)n2)cc1	?	7.9%	20.1%	22.2%	.
COc1ccc(C2=NC(c3ccccc3)CO2)cc1 (configuration not stated)	1.51µM*	?	3.16µM*	3.55µM*	?
CC(=O)CSc1nc2ccc(Nc3nc(N4CCOCC4)nc(N4CCOCC4)n3)cc2s1	-0.2%	-7.8%	-0.2%	-7.2%	25.1µM*
CCCCNc1ncnc2c1nnn2C	-2.2%	.	.	.	.
Cc1ccc(OCC(=O)Nc2ccc(S(=O)(=O)N3CCCCC3)cc2)c([N+](=O)[O-])n1	-2.2%	-10.6%	-8.9%	0.0%	-13.4%
N/C(=N\OC(=O)CCCc1ccccc1)c1cccnc1	16.9µM*	3.9%	-1.8%	-0.9%	4.1%
CCn1cc(C2=NC(c3ccccc3)CO2)c2ccccc21 (configuration not stated)	?	6.0%	-5.8%	-2.4%	-2.8%
CCN1CCN(c2csc3ccc(Br)cc3c2=O)CC1	13.5µM*	.	.	.	.
COC(=O)c1ccc2c(c1)NC(=O)CS2	-1.6%	-1.0%	-5.6%	-5.2%	2.7%
COc1cccc(/C=C2\SC(N3CCCC(C)C3)=NC2=O)c1OC (configuration not stated)	5.36µM*	?	?	?	.
O=C(Nc1ccccc1)c1cnc2ccccc2n1	12µM*	?	18.5%	6.7%	?
COc1ccc(C(=O)c2ccc(O)cc2)c(O)c1O	.	.	.	.	6.1%
O=C(c1cc2ccccc2oc1=O)N(Cc1ccccc1)C1CCS(=O)(=O)C1 (configuration not stated)	21.3µM*	?	?	?	-5.8%
CC(C)CN(C(=O)CSc1nc2ccccc2[nH]1)C1CCS(=O)(=O)C1 (configuration not stated)	.	-0.3%	.	.	.
COc1ccc(-c2oc3ncn4nc(-c5ccccc5OC)nc4c3c2-c2ccc(OC)cc2)cc1	-5.4%	.	.	.	2.2%
COc1ccc(CC2S/C(=N/N=C/c3ccc(O)cc3)NC2=O)cc1 (configuration not stated)	0.426µM*	?	28.2%	?	21.5%
CCOc1ccc(-c2nc(C#N)c(NC3CC3)o2)cc1	15.1µM*	29.7%	13.0%	?	27.4%
COc1ccccc1-c1c(C)nn2c(-c3ccccc3)cc(C)nc12	?	-6.6%	-2.8%	-3.4%	.
COc1ccc(NC(=O)Nc2ccccc2C(N)=O)cc1OC	19µM*	.	.	.	-7.9%
COC(=O)CSc1nc(N)c2c3c(sc2n1)CCCC3	9.53µM*	13.0%	0.5%	5.4%	.
Cn1c(=O)c(C=Nc2ccccc2)c(O)c2ccccc21	4.26µM*	-0.1%	-3.8%	0.3%	.
CC(C)(C)c1ccc(NC(=O)c2ccccc2)c([N+](=O)[O-])c1	4.26µM*	-9.6%	0.447µM*	0.501µM*	7.8%
SMILES	FLuc modulator	ELG1 genotoxic	NPC1 promoter act	Rab9 prom act	SMN2 splice up
COc1ccc(NC(=O)C2CCN(S(=O)(=O)c3ccc4[nH]c(=O)ccc4c3)CC2)c(OC)c1	-0.6%	.	.	.	.
O=C(Nc1ccc(-c2nc3cccnc3s2)cc1)c1ccco1	1.07µM*	0.92µM*	0.501µM*	0.447µM*	1.41µM*
CC(C)/C=C1\CC/C(=C\c2cccnc2)C1=O	16.9µM*	2.4%	2.6%	1.0%	-34.2%
O=C(CN1CCN(C(c2ccccc2)c2ccccc2)CC1)Nc1ccc(N2CCOCC2)cc1	-1.8%	-1.5%	-1.3%	-4.6%	12.6µM*
COc1ccc(NC(=S)Nc2ncccc2C)c(OC)c1	9.53µM*	11.8%	?	?	?
O=C(CSc1nc2ccccc2n1-c1ccccc1)Nc1ncc(Cl)cc1Cl	-3.1%	-9.6%	3.2%	18.5%	4.47µM*
CCn1c(C)cc(/C=C2/NC(=O)N(c3ccccc3)C2=O)c1C	7.57µM*	?	3.16µM*	1.41µM*	11.2µM*
NC(=O)c1c(NC(=O)c2ccccc2C(=O)O)sc2c1CCCC2	16.9µM*	-5.7%	1.5%	5.5%	.
CCOc1ccc(-c2cn(-c3ccc(OC)cc3)c(SCC(=O)Nc3ccccc3Cl)n2)cc1	2.0%	.	.	.	.
COc1ccccc1OCC(=O)Nc1cccc(N(C)S(C)(=O)=O)c1	16.9µM*	2.4%	12.5%	0.0%	14.1%
O=C(O)c1ccc(N=Nc2c(O)ccc3ncccc23)cc1	1.69µM*	-4.2%	-20.4%	-30.2%	.
CCn1nnc(NC(=O)c2cccc(-c3cc4ccccc4oc3=O)c2)n1	15.1µM*	?	?	2.51µM*	12.6µM*
Cc1cc(=O)oc2cc(OC(=O)C3CCN(C(=O)c4ccc(F)cc4)CC3)ccc12	5.0%	-3.7%	3.9%	5.5%	.
C[N+](C)(N)Cc1csc(-c2ccc(Cl)cc2)n1	.	.	.	.	-6.3%[9.22 µM]
COc1cn(-c2ccccc2)nc1C(=O)Nc1ccc(C)cc1	8.49µM*	-7.4%	?	?	.
C=CCNC(=S)N/N=C/c1ccc(-c2cc(Cl)ccc2Cl)o1	2.0%	12.5%	-1.6%	-1.6%	.
CCOc1ccc(/C=N/NC(=O)C(=O)N2CCCCCC2)c2ccccc12	3.0%	-0.3%	4.1%	1.4%	.
COc1ccc(-c2c(C)nn3c(N)c(-c4ccccc4)cnc23)cc1OC	?	9.9%	-4.2%	11.6%	.
COc1ccc(NC(=O)Nc2cc(C)ccc2F)cc1	12µM*	23.1µM*	3.55µM*	2.82µM*	?
COc1ccc(NC(=O)c2sc3nc(C)c(C(=O)Nc4ccc(C)cc4C)c(-c4cccs4)c3c2N)cc1	-6.6%	.	.	.	-4.3%
OCCN[C@@H]1c2cc(Cl)ccc2-c2c(Cl)cc(Cl)cc21	.	.	.	.	-9.2%[9.22 µM]
CCOC(=O)C1CCCN(C(=O)c2cc(-c3ccccc3)on2)C1 (configuration not stated)	-16.7%	?	?	3.98µM*	22.4µM*
COc1ccc(-c2nc(N/N=C(\C)c3ccc(O)cc3)c3ccccc3n2)cc1	1.69µM*	-9.2%	-3.2%	3.6%	.
O=C(Nc1ccc2c(c1)oc1ccccc12)c1cccnc1	6.01µM*	15.9%	?	?	5.7%
C[C@@]12C(=O)Nc3cc(Cl)ccc3C(=O)N1[C@H]1c3cc(Br)ccc3OC[C@@H]1[C@@H]2c1ccccc1	-0.9%	0.1%	0.2%	-3.7%	.
Cc1ccc(C=Nc2ccccc2C(N)=O)o1	26.9µM*	?	?	3.55µM*	11.2µM*
Cc1ccc(NC(=O)CO/N=C(\N)c2ccccc2)cc1C	.	4.7%	.	.	.
Cc1ccc(-c2cc(C(=O)Nc3cccnc3)c3ccccc3n2)o1	6.01µM*	-0.4%	-0.3%	15.7%	2.8%
Cc1noc(C)c1COc1ccccc1C(=O)N1CCN(S(=O)(=O)c2ccccc2F)CC1	3.8%	23.1µM*	0.6%	-4.8%	.
O=C(Nc1ccc(N2CCOCC2)cc1)Nc1cnsn1	16.9µM*	14.5%	?	?	12.6µM*

Source: PubChem BioAssay (National Center for Advancing Translational Sciences (NCATS))
